# An excerpt weighted towards active compounds, which were near 7.3% of everything screened.
# FLuc counter = firefly luciferase modulation, counter-screen for miR-21 project; Potency, µM (highest dose often 57.5 µM), for inactives: at the highest dose activity change, negative = inhibition, actives largely listed as inhibitors; 360,000 tested, 6.9% active; AID 588342; P08659; purified FLuc, Km substrates, luminescence inhibition;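 note: plate controls were vehicle for no effect and reference inhibitor for full effect; nearly all actives have a fitted effect of over 55% in size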
# Target sequence (P08659 whole entry, looked up): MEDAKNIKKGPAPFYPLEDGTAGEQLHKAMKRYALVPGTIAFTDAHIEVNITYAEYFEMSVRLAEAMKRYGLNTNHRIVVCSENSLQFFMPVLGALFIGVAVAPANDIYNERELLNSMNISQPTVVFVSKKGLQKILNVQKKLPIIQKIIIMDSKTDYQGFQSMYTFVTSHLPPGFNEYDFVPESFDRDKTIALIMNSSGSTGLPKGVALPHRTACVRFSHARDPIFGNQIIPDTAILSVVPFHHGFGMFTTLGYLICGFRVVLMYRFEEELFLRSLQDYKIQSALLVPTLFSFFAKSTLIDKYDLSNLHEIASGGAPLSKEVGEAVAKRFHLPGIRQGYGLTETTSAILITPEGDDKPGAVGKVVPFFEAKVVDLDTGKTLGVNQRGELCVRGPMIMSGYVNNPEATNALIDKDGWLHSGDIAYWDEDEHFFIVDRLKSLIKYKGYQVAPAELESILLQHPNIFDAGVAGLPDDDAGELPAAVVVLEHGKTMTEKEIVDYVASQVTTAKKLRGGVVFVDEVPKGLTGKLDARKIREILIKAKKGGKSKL
#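 Biochemical qHTS of compounds, final roughly 60 µM downward over six points, against 10 nM purified firefly luciferase using Km concentrations of substrates (10 uM D-luciferin, 10 uM ATP) in Tris acetate pH 7.5 buffer; luminescence output.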
# p53 reactivation = mutant p53 re-activation in reporter cells; Potency, µM (highest dose often 92.2 µM), without a hit: at the top dose activity change, positive = activation, most hits filed as activators; AID 504706; H1299 p53-A138V BP100-luciferase reporter, luminescence, 24 h; 320,000 tested, 0.063% active; note: % of control where 0% means no effect; nearly all actives have a fitted effect of over 45% in size
#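 H1299 (p53-null), stable ts p53-A138V + BP100-Luc; 1000 cells/well, Opti-MEM/10% FBS; cpd 4 pt, 1:5; 24 h, 37 deg C, 5% CO2; detection reagent 10 min RT; luminescence.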
# NPC1 promoter act = activators of NPC1 promoter. Huh7 NPC1 promoter luciferase reporter, 24 h. 320,000 tested, 2.4% active. Potency, µM (series often up to 9.22 µM), inactives show at the highest dose activation, actives largely listed as activators; note: % of control where 0% means no effect; nearly all actives have a fitted effect of over 60% in size
#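 Luminescence from an NPC1 promoter-driven luciferase reporter in stably transfected Huh7 cells was measured after 24 h compound treatment at 37 °C, followed by 10 min ambient incubation with luciferase detection reagent.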
# ELG1 genotox = induces genotoxicity in HEK293T cells with luciferase-tagged ELG1; HEK293T ELG1-luciferase reporter, luminescence, 16 h; Potency, µM (series often up to 46 µM), for inactives: at the top dose activity change, positive = activation, actives largely listed as activators; 330,000 tested, 1.3% active; AID 504466; note: % of control where 0% means no effect; nearly all actives have a fitted effect of over 60% in size
#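 Luminescence read-out: rising ELG1-luciferase signal, reflecting elevated ELG1 protein under genetic stress, flags genotoxic compounds. Cells were treated for 16 hr at 37 °C before ONE-Glo detection.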
# SMN2 splice enh = increases expression of the SMN2 splice variant; HEK293 SMN2-luciferase splicing reporter, luminescence, 30-36 h; Potency, µM (doses to about 46.1 µM), without a hit: at the highest dose activity change, positive = activation, actives largely listed as activators; 210,000 tested, 2.8% active; note: % of control where 0% means no effect; nearly all actives have a fitted effect of over 55% in size
#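 qHTS luciferase splicing reporter: luminescence rises when SMN2 exon 7 is included in transfected HEK293 cells. Compound exposure lasted 30-36 h at 37C, with 4.5 mM final sodium butyrate as control, followed by a ONE-Glo read.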
# Rab9 prom act = Rab9 promoter activation; Huh7 Rab9 promoter-luciferase reporter, luminescence, 24 h; Potency, µM (series often up to 9.22 µM), inactives show at the highest dose activation, negative = inhibition, usual class: activators; 320,000 tested, 2.8% active; note: % of control where 0% means no effect; nearly all actives have a fitted effect of over 60% in size
#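 Luminescence read-out: Huh7 cells stably expressing Rab9-luciferase, treated 24 h with compound at 37 °C, then lysed with luciferase reagent for 10 min at ambient before reading.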
# Active calls of the source: *; u = inconclusive; x = no result shown; [ ] = dose if it differs, or a comment. Calls come from the whole dose curve; as a rule, active = well fitted curve in the direction sought with a large enough effect; inconclusive = small, poorly fitted or top-dose-only effect, or another doubt; inactive = no such curve, though single readings can be large; an effect the other way counts as inactive or inconclusive. Potency is the fitted concentration of half-maximal effect.
SMILES,FLuc counter,p53 reactivation,NPC1 promoter act,ELG1 genotox,SMN2 splice enh,Rab9 prom act
CC(=O)c1ccc(NC(=O)CSc2nnc(NC(=O)NC3CCCCC3)s2)cc1,0.477µM*,x,x,x,x,x
COc1c(Cl)cc(Cl)cc1/C=C(\C#N)c1nc2ccccc2[nH]1,2.1%,x,x,x,x,x
Nc1cccc(-c2nc3ccc(C(=O)c4ccccc4)cc3[nH]2)c1,0.757µM*,u,18.2%,u,x,23.7%
Cn1cc(CNC(=O)c2cc(COc3ccc4c(c3)CCCC4)on2)cn1,u,-10.8%,-1.4%,-8.2%,x,2.0%
O=C(NCCc1cccc(Cl)c1)c1ccc(Cl)c([N+](=O)[O-])c1,u,u,0.5%,1.2%,-1.9%,12.1%
O=C(CN1C(=O)S/C(=C\c2ccccc2)C1=O)Nc1cc([N+](=O)[O-])ccc1O,13.5µM*,-11.6%,3.2%,-0.7%,x,10.6%
O=C(c1ccccc1Cc1ccccc1)N1CCN(S(=O)(=O)c2ccccc2[N+](=O)[O-])CC1,1.7%,2.1%,-2.0%,-6.7%,x,-4.4%
Cc1ccc(CNC(=O)C(C)n2nc(C)c3sc4ccccc4c3c2=O)cc1 (stereo not drawn),13.5µM*,x,x,x,x,x
O=C(Nc1cccnc1)c1cc(-c2ccco2)on1,6.01µM*,9.0%,-0.4%,0.2%,-3.4%,0.4%
Cc1ccc(C(=O)Nc2nc(=O)n(C(=O)C3CC3)s2)cc1,19µM*,1.6%,1.1%,-0.5%,19.2%,-6.2%
CC(=O)c1ccc(Nc2cc(C)nc3nc(Cc4ccc(Cl)cc4)nn23)cc1,-0.7%,x,x,x,-8.1%,x
Nc1ccccc1-c1nc2ccccc2s1,10.7µM*,4.9%,u,u,u,3.98µM*
O=C(N/N=C/c1ccccn1)c1cc(Br)ccc1O,15.1µM*,u,-1.2%,u,x,7.1%
O=C(COc1ccc2c(c1)oc(=O)c1ccccc12)NCC1CCC(C(=O)O)CC1 (stereo not drawn),u,x,-2.7%,5.6%,x,-5.1%
Cn1cc(C(=O)NCc2cccs2)c(=O)c2cc(S(=O)(=O)N3CCCC3)ccc21,-5.5%,-14.4%,-0.3%,0.6%,-14.8%,-8.9%
Cc1cccc(/C=C2\CCC(C3CCCC3)C2=O)c1 (stereo not drawn),4.78µM*,u,24.4%,u,-5.7%,21.4%
O=C(Nc1ccc(Cl)cc1Cl)c1ccc2c(c1)OCCO2,0.301µM*,58.1%,0.398µM*,u,x,0.316µM*
COc1ccc(N2CCN(C(=O)C3CCN(S(=O)(=O)c4cnc[nH]4)CC3)CC2)cc1,-3.1%,x,x,x,-3.0%,x
CC(C)c1ccc(NC(=O)CSC2=Nc3ccccc3C3=NC(CC(=O)NCc4ccco4)C(=O)N23)cc1 (stereo not drawn),-7.5%,x,x,x,x,x
O=C(C#Cc1ccccc1)c1ccco1,15.1µM*,-25.8%,-41.5%,-57.6%,x,-44.9%
Cc1ccccc1CNC(=O)CCSCc1cnn(-c2ccccc2)c1-n1cccc1,-14.2%,x,x,x,x,x
CCc1cccc(C)c1NC(=O)COCc1cc(-c2ccc3c(c2)OCO3)on1,-19.0%,x,x,x,x,x
Cc1[nH]nc(Nc2ccc(Br)cc2)c1[N+](=O)[O-],9.53µM*,20.2%,2.82µM*,u,x,3.16µM*
CC(=C/c1ccccc1)/C=N/NC(=O)c1ccccn1,0.601µM*,-2.3%,0.447µM*,u,x,0.447µM*
CCc1nc2ccccc2[nH]1,0.1%,0.6%,-1.3%,0.3%,0.1%,5.7%
COC(=O)c1cccc(NC(N)=S)c1,-1.7%,17.1%,1.5%,-2.3%,-3.5%,-15.4%
CCOc1cccc(C(=O)Nc2ccc3[nH]ncc3c2)c1,5.36µM*,-8.1%,2.82µM*,u,x,2µM*
O=c1c2ccccc2c(C=Nc2cccc(O)c2)c(O)n1-c1ccc2c(c1)OCO2,3.4%,-33.1%,-10.7%,6.6%,-19.4%,-11.7%
CC(C)CN(C(=O)COC(=O)CNC(=O)c1sc2ccccc2c1Cl)C1CCS(=O)(=O)C1 (stereo not drawn),12µM*,3.9%,-1.5%,1.7%,x,-6.0%
